Percent response (growth) data for two compounds are collected here from PubChem BioAssay AID2125 (NMMLSC, 2009).

Active and inactive are the calls of the source.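 How the source made its calls: active means combined score above 50, rising as EC50 falls below 10 µM and growth at top dose drops; inactive means the rest.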 Peptide text beside a SMILES is read from it. * marks the point of attachment. Cbz = O=C(OCc1ccccc1)*

The experiment relates to YE3961. Put plainly: yeast strain panel proliferation effects – secondary panel, OD600, 26S proteasome disassembly project, profiling panel (AID 2125). The following applies: S. cerevisiae strain panel, growth OD600, 6-8 h, at 100 µM, stronger effect = lower value.

For the compound `CC(C)C[C@@H](C=O)NC(=O)[C@H](CC(C)C)NC(=O)[C@H](CC(C)C)NC(=O)OCc1ccccc1` (Cbz-Leu-Leu-Leu-aldehyde), the percent response (growth) is 59% (inactive).
To `CC(=O)N1C(=O)C(=C2C=C(C)OC(C)=C2)c2ccccc21` belongs 78.5% (inactive).
